Source: PubChem (National Center for Advancing Translational Sciences (NCATS))
Giardia killer: kills Giardia lamblia; Giardia lamblia trophozoite viability; activity change, % at 7.66 µM, hits read low; AID 540267; 340,000 compounds, 0.15% hits; in the data active = activity change below about -80%; inconclusive = between about -30% and that limit;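 note: parasites exposed to compound for two days anaerobically before the ATP read; % is set by controls: 0 for no effect and ±100 for the full control effect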
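Killing of trophozoites was scored by loss of ATP luminescence after a 48 hrs anaerobic exposure to compounds at 37 deg C, using 100 cells per well.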
BRCA1 expr act: increases BRCA1 expression; 380,000 compounds, 1.1% hits; AID 624202; Potency, µM (titrated, usually from 46.1 µM), inactives show top-dose activation, hits mostly activators; MCF7-BRCA1-FFLuc reporter, luminescence, 48 h; response scale: scaled: vehicle 0%, 10 µM genistein 100%; note: potency is the fitted concentration of half-maximal effect; nearly all actives have a fitted effect of over 80% in size
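Reporter cells (MCF7, BRCA1 promoter-firefly luciferase) received library compounds across a concentration series for 48 h. End-point luminescence was measured and concentration-effect curves derived after normalization.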
ELG1 DNA repair: inhibitors of ELG1-dependent DNA repair in HEK293T cells | AID 504467 | HEK293T ELG1-luciferase reporter, luminescence, 16 h; DNA damage induced by 5-fluorouridine | Potency, µM (titrated, usually from 46.1 µM), for inactives: at the top dose activity change, negative = inhibition, usual class: inhibitors | 330,000 compounds, 2.3% hits; note: potency is the fitted concentration of half-maximal effect; % is set by controls: 0 for no effect and ±100 for the full control effect; nearly all actives have a fitted effect of over 55% in size
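5-Fluorouridine DNA damage + compound/DMSO, 2,000 cells/well, 16 h, 37 °C/5% CO2. ONE-Glo, 30 min RT, luminescence. Readout = decrease in reporter signal.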
Gal4-VP16 FLuc: Gal4-VP16 reporter inhibition counter-screen; Drosophila S2 Gal4-VP16 UAS-luciferase, luminescence, 20 h; Potency, µM (doses to about 53.6 µM), for the others: top-dose activity, negative = inhibition, actives largely listed as inhibitors; 310,000 compounds, 3.5% hits; AID 2546;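 note: Gal4-VP16 expression switched on by copper sulfate through the metallothionein promoter; potency is the fitted concentration of half-maximal effect; % is set by controls: 0 for no effect and ±100 for the full control effect; nearly all actives have a fitted effect of over 50% in size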
p53 reactivation: mutant p53 re-activation in reporter cells | Potency, µM (highest dose often 92.2 µM), inactives show at the highest dose activity change, positive = activation, usual class: activators | H1299 p53-A138V BP100-luciferase reporter, luminescence, 24 h | 320,000 compounds, 0.063% hits; note: potency is the fitted concentration of half-maximal effect; % of control where 0% means no effect; nearly all actives have a fitted effect of over 45% in size
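p53-null H1299 cells stably carrying temperature-sensitive p53-A138V and a BP100-luciferase reporter were pinned with compounds (4-point, 1:5 series) and held 24 hrs at 37 deg C. Luminescence was read 10 min after detection reagent.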
RORgamma inh: inhibitors of mouse ROR gamma transcriptional activity; Potency, µM (highest dose often 53.6 µM), without a hit: top-dose activity change, negative = inhibition, actives largely listed as inhibitors; AID 2551; 310,000 compounds, 5.4% hits; Drosophila S2 Gal4-RORgamma UAS-luciferase reporter, 20 h; note: potency is the fitted concentration of half-maximal effect; % is set by controls: 0 for no effect and ±100 for the full control effect; nearly all actives have a fitted effect of over 60% in size
Target sequence (P51450 whole entry, looked up, the tested form may be a part): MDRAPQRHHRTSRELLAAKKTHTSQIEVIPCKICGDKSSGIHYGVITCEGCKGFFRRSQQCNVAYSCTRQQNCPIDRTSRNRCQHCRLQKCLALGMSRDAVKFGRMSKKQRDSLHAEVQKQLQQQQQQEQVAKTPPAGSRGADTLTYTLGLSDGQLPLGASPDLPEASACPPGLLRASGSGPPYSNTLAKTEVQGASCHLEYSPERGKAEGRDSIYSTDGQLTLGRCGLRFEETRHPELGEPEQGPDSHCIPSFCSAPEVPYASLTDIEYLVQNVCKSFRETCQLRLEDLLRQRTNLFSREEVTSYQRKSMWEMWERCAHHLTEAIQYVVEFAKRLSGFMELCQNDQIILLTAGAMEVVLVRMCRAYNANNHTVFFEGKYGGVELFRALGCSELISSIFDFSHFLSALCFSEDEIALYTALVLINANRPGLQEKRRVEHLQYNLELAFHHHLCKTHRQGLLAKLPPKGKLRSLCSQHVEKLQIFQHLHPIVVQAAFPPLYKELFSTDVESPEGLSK
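Compounds are pin-transferred onto Drosophila Schneider cells expressing a copper-inducible Gal4–ROR gamma transactivation domain fusion. After 1 hr, copper sulfate is added to 700 uM final; luciferase is read 20 hr later.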
An asterisk follows results filed as active; ? = inconclusive; · = no result shown; [ ] = dose if it differs, or a comment. Sampled rows, rich in hits. Any-hit rate of the full collection: about 7.6%. Unless noted, calls come from the whole dose curve; as a rule, active = well fitted curve in the direction sought with a large enough effect; inconclusive = small, poorly fitted or top-dose-only effect, or another doubt; inactive = no such curve, though single readings can be large; an effect the other way counts as inactive or inconclusive.

SMILES	Giardia killer	BRCA1 expr act	ELG1 DNA repair	Gal4-VP16 FLuc	p53 reactivation	RORgamma inh
Cc1ccc(/C([O-])=C(/C(=S)NCc2ccccc2)[n+]2ccccc2)cc1[N+](=O)[O-]	1	8%	-4%	2%	-2%	?
O=C(NCc1cccs1)c1cc(-c2ccc(O)cc2)on1	-13	8.9µM*	?	-24%	10%	?
Cc1cccc(OCC(=O)N/N=C/c2cccn2C)c1	-2	3%	2%	7%	-2%	11%
O=C(CSc1nc(-c2ccccc2)cs1)NCc1ccco1	-8	25%	?	9%	11%	?
Cc1ccc(NC(=O)Nc2nnc([C@H]3C[C@H](O)[C@@H](CO)O3)s2)cc1	·	83%	·	·	·	·
C=CC[C@@H](Cc1ccc(F)cc1)C(=O)OC[C@H]1CCCN1C(=O)[C@H](CC=C)CC(=O)N[C@H](CO)Cc1ccccc1	3	-12%	23µM*	·	-12%	·
CCCc1cc(C(=O)Nc2ccc(F)c(Cl)c2)no1	-14	11µM*	14%	15%	25%	6%
CCOC(=O)N1CCN(C(=O)NC23CC4CC(CC(C4)C2)C3)CC1	-20	-11%	3%	-3%	3%	-9%
CCN(CC)C(=O)c1cc(S(=O)(=O)N2CCCCC2)c[nH]1	-29	0%	11%	-1%	·	2%
CCC(C)NC(=O)c1cn(CC)c2ccc(S(=O)(=O)N3CCCCCC3)cc2c1=O (centres undefined)	12	-28%	6.5µM*	2%	-11%	12%
CCOc1ccc(N/C(=N/c2nc(C)cc(C)n2)NC(=O)CC)cc1	6	10%	18µM*	1%	-3%	-19%
CC1(C)CC(=O)C(N=Nc2cc(Cl)c(Cl)c(Cl)c2)=C(O)C1	4	-8%	?	?	10%	26%
O=C(c1ccco1)N1CCN(c2ncnc3sc4c(c23)CCC4)CC1	13	-29%	15µM*	-3%	-12%	-9%[10 µM]
O=C(c1cccc(S(=O)(=O)N2CCc3ccccc3C2)c1)N1CCN(c2ccc(O)cc2)CC1	-27	-12%	?	3%	-17%	24%
CCOC(=O)c1ccccc1N/C=C/C(=O)c1cccs1	-2	-36%	6%	-18%	16µM*	?
CC(=O)Nc1nc2ccccc2n1CCOc1ccccc1Cl	6	-35%	?	1.3µM*	1%	0.79µM*
Cc1sc(NC(=O)/C=C/c2ccc3c(c2)OCO3)nc1-c1ccccc1	13	-92%	8.2µM*	-11%	-16%	10%
NC(=S)C(c1ccccc1)c1ncc(C(F)(F)F)cc1Cl (centres undefined)	7	-5%	11%	?	-3%	6.3µM*
COc1cnc(-c2ccccn2)nc1Oc1ccccc1	2	4%	-23%	?	-3%	11µM*
COc1ccc(-c2cn3c(C)c(C(=O)N4CCN(c5ccc(F)cc5)CC4)sc3n2)cc1	-24	24%	0%	3%	-11%	-43%
COc1ccccc1N1CCN(C(=O)CSc2ccccc2)CC1	-6	?	?	9%	10%	14%
O=C(Nc1ccccc1N1CCOCC1)c1cccc([N+](=O)[O-])c1	1	-15%	-3%	-7%	-9%	-29%
CC(C)c1ccc(NC(=S)Nc2cccc3ccccc23)cc1	23	5%	?	7.1µM*	?	3.5µM*
O=C(CSc1n[nH]c(-c2ccccc2)n1)Nc1ccc(N2CCOCC2)cc1	-1	13%	14%	-13%	5%	32%
CC(C)C[C@H]1COc2cccc(N3CCN(Cc4ccccc4F)CC3)c2S(=O)(=O)N1	·	0%	·	·	·	·
CCSc1ccccc1C(=O)N1CCC2(CC1)CC(=O)c1ccccc1O2	-3	-32%	?	·	-5%	·
c1ccc(CSc2nc3ncncc3[nH]2)cc1	16	22%	11%	-3%	3%	-2%
Cc1cccc(NC(=S)NCCc2c[nH]c3ccccc23)c1	-1	7%	-3%	1µM*	4%	2.5µM*
O=C(NC(=S)N1CCN(C/C=C/c2ccccc2)CC1)c1cccnc1	13	-3%	?	0.89µM*	-2%	0.4µM*
NC(=O)c1ccc(NC(=O)CCCc2nc(-c3ccccc3Cl)no2)cc1	0	9%	12%	-5%	-1%	-19%
